# Assay results taken from the supplement of paper PMC8728848.
# The entries come from a sample that favours the strongest signals as a whole.
# B1: rMpL (Macrolepiota procera) (protein)
# chain: MSTQVSSGRTYKITNVIAGTVIDLSGEDNKSIIGYPYHSGKNQQWTFNWTGKAWTLRSASSGSYLGIEGTPAGGTRLVAVNDPFEWHIWRDEANENAFRIFVPFTNYNLDLSGYGDTTPGTPVQLWWTWEGLHQTWTIDRP
# Assays:
# Assay in all cases: glycan array binding signal (z-score within array); higher = stronger binding
# Details in all cases: glycan notation: IUPAC condensed, linker removed
# [1] = molecular target: Fuc(a1-2)Gal(b1-3)GalNAc(b1-3)Gal
# In short: (§1)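 The binding signal is a Z-score computed within each array. Data were drawn from 3228 arrays in the Consortium for Functional Glycomics database, restricted to those with a known protein sequence. Scores were averaged over arrays of the same protein sequence at different concentrations or buffers, and over linkers, and negative values can be taken as non-binding.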
# [2] = molecular target: Fuc(a1-2)Gal(b1-3)GlcNAc(b1-3)[Fuc(a1-2)Gal(b1-3)GlcNAc(b1-6)]GalNAc
# In short: as §1
# [3] = molecular target: Fuc(a1-2)Gal(b1-4)GlcNAc(b1-3)Gal(b1-4)GlcNAc(b1-3)Gal(b1-4)GlcNAc
# In short: as §1
# [4] = molecular target: Fuc(a1-2)Gal(b1-4)GlcNAc(b1-3)GalNAc
# In short: as §1
# [5] = molecular target: Fuc(a1-2)[Gal(a1-3)]Gal(b1-3)GlcNAc(b1-2)Man(a1-3)[Fuc(a1-2)[Gal(a1-3)]Gal(b1-3)GlcNAc(b1-2)Man(a1-6)]Man(b1-4)GlcNAc(b1-4)GlcNAc
# In short: as §1
# [6] = molecular target: Fuc(a1-2)[Gal(a1-3)]Gal(b1-4)GlcNAc(b1-2)Man(a1-3)[Fuc(a1-2)[Gal(a1-3)]Gal(b1-4)GlcNAc(b1-2)Man(a1-6)]Man(b1-4)GlcNAc(b1-4)GlcNAc
# In short: as §1
# [7] = molecular target: Fuc(a1-2)[Gal(a1-3)]Gal(b1-4)[Fuc(a1-3)]GlcNAc
# In short: as §1
# [8] = molecular target: Fuc(a1-2)[GalNAc(a1-3)]Gal(b1-3)GlcNAc(b1-6)GalNAc
# In short: as §1
# [9] = molecular target: Fuc(a1-3)[Gal(b1-4)]GlcNAc(b1-6)GalNAc
# In short: as §1
# [10] = molecular target: Fuc(a1-3)[Gal3S(b1-4)]GlcNAc
# In short: as §1
# Fuc(a1-4)GlcNAc = molecular target: Fuc(a1-4)GlcNAc
# In short: as §1
# Gal(a1-3)Gal(b1-4)Glc = molecular target: Gal(a1-3)Gal(b1-4)Glc
# In short: as §1
# [11] = molecular target: Gal(a1-3)Gal(b1-4)GlcNAc(b1-6)GalNAc
# In short: as §1
# Gal(b1-3)Gal(b1-4)GlcNAc = molecular target: Gal(b1-3)Gal(b1-4)GlcNAc
# In short: as §1
# Gal(b1-3)GalNAc = molecular target: Gal(b1-3)GalNAc
# In short: as §1
# Gal(b1-3)GalNAc(b1-3)Gal = molecular target: Gal(b1-3)GalNAc(b1-3)Gal
# In short: as §1
# [12] = molecular target: Gal(b1-3)GlcNAc(b1-2)[Gal(b1-3)GlcNAc(b1-6)]Man(a1-6)[Gal(b1-3)GlcNAc(b1-2)Man(a1-3)]Man(b1-4)GlcNAc(b1-4)GlcNAc
# In short: as §1
# [13] = molecular target: Gal(b1-3)GlcNAc(b1-3)Gal(b1-4)Glc
# In short: as §1
# [14] = molecular target: Gal(b1-3)GlcNAc(b1-3)Gal(b1-4)GlcNAc(b1-2)[Gal(b1-3)GlcNAc(b1-3)Gal(b1-4)GlcNAc(b1-6)]Man(a1-6)[Gal(b1-3)GlcNAc(b1-3)Gal(b1-4)GlcNAc(b1-2)Man(a1-3)]Man(b1-4)GlcNAc(b1-4)[Fuc(a1-6)]GlcNAc
# In short: as §1
# [15] = molecular target: Gal(b1-3)GlcNAc(b1-3)Gal(b1-4)GlcNAc(b1-3)Gal(b1-4)GlcNAc(b1-2)[Gal(b1-3)GlcNAc(b1-3)Gal(b1-4)GlcNAc(b1-3)Gal(b1-4)GlcNAc(b1-6)]Man(a1-6)[Gal(b1-3)GlcNAc(b1-3)Gal(b1-4)GlcNAc(b1-3)Gal(b1-4)GlcNAc(b1-2)Man(a1-3)]Man(b1-4)GlcNAc(b1-4)[Fuc(a1-6)]GlcNAc
# In short: as §1
# [16] = molecular target: Gal(b1-3)GlcNAc(b1-3)Gal(b1-4)GlcNAc(b1-6)[Gal(b1-3)GlcNAc(b1-3)]Gal(b1-4)Glc
# In short: as §1
# [17] = molecular target: Gal(b1-3)GlcNAc(b1-3)GalNAc
# In short: as §1
# [18] = molecular target: Gal(b1-4)GlcNAc(a1-6)Gal(b1-4)GlcNAc
# In short: as §1
# [19] = molecular target: Gal(b1-4)GlcNAc(b1-2)[Gal(b1-4)GlcNAc(b1-4)]Man(a1-3)[Gal(b1-4)GlcNAc(b1-2)[Gal(b1-4)GlcNAc(b1-6)]Man(a1-6)][GlcNAc(b1-4)]Man(b1-4)GlcNAc(b1-4)GlcNAc
# In short: as §1
# [20] = molecular target: Gal(b1-4)GlcNAc(b1-2)[Gal(b1-4)GlcNAc(b1-4)]Man(a1-3)[GlcNAc(b1-4)][Gal(b1-4)GlcNAc(b1-2)Man(a1-6)]Man(b1-4)GlcNAc(b1-4)GlcNAc
# In short: as §1
# [21] = molecular target: Gal(b1-4)GlcNAc(b1-3)Gal(b1-4)GlcNAc(b1-2)[Gal(b1-4)GlcNAc(b1-3)Gal(b1-4)GlcNAc(b1-6)]Man(a1-6)[Gal(b1-4)GlcNAc(b1-3)Gal(b1-4)GlcNAc(b1-2)Man(a1-3)]Man(b1-4)GlcNAc(b1-4)GlcNAc
# In short: as §1
# [22] = molecular target: Gal(b1-4)GlcNAc(b1-3)Gal(b1-4)GlcNAc(b1-2)[Gal(b1-4)GlcNAc(b1-3)Gal(b1-4)GlcNAc(b1-6)]Man(a1-6)[Gal(b1-4)GlcNAc(b1-3)Gal(b1-4)GlcNAc(b1-2)Man(a1-3)]Man(b1-4)GlcNAc(b1-4)[Fuc(a1-6)]GlcNAc
# In short: as §1
# [23] = molecular target: Gal(b1-4)GlcNAc(b1-3)Gal(b1-4)GlcNAc(b1-3)Gal(b1-4)GlcNAc(b1-2)[Gal(b1-4)GlcNAc(b1-3)Gal(b1-4)GlcNAc(b1-3)Gal(b1-4)GlcNAc(b1-6)]Man(a1-6)[Gal(b1-4)GlcNAc(b1-3)Gal(b1-4)GlcNAc(b1-3)Gal(b1-4)GlcNAc(b1-2)Man(a1-3)]Man(b1-4)GlcNAc(b1-4)[Fuc(a1-6)]GlcNAc
# In short: as §1
# [24] = molecular target: Gal(b1-4)GlcNAc(b1-3)Gal(b1-4)GlcNAc(b1-3)Gal(b1-4)GlcNAc(b1-3)Gal(b1-4)GlcNAc(b1-2)Man(a1-3)[Gal(b1-4)GlcNAc(b1-3)Gal(b1-4)GlcNAc(b1-3)Gal(b1-4)GlcNAc(b1-3)Gal(b1-4)GlcNAc(b1-2)Man(a1-6)]Man(b1-4)GlcNAc(b1-4)GlcNAc
# In short: as §1
binder,measurement,setting,value
B1,glycan array binding signal (z-score),[1],-0.272
same,glycan array binding signal (z-score),[2],-0.078
same,glycan array binding signal (z-score),[3],-0.248
same,glycan array binding signal (z-score),[4],-0.301
same,glycan array binding signal (z-score),[5],-0.259
same,glycan array binding signal (z-score),[6],-0.257
same,glycan array binding signal (z-score),[7],-0.216
same,glycan array binding signal (z-score),[8],-0.353
same,glycan array binding signal (z-score),[9],-0.065
same,glycan array binding signal (z-score),[10],-0.253
same,glycan array binding signal (z-score),Fuc(a1-4)GlcNAc,-0.316
same,glycan array binding signal (z-score),Gal(a1-3)Gal(b1-4)Glc,-0.194
same,glycan array binding signal (z-score),[11],-0.27
same,glycan array binding signal (z-score),Gal(b1-3)Gal(b1-4)GlcNAc,-0.257
same,glycan array binding signal (z-score),Gal(b1-3)GalNAc,-0.273
same,glycan array binding signal (z-score),Gal(b1-3)GalNAc(b1-3)Gal,-0.243
same,glycan array binding signal (z-score),[12],3.42
same,glycan array binding signal (z-score),[13],0.808
same,glycan array binding signal (z-score),[14],2.4
same,glycan array binding signal (z-score),[15],3.58
same,glycan array binding signal (z-score),[16],4.17
same,glycan array binding signal (z-score),[17],0.153
same,glycan array binding signal (z-score),[18],9.59
same,glycan array binding signal (z-score),[19],4.13
same,glycan array binding signal (z-score),[20],1.46
same,glycan array binding signal (z-score),[21],1.23
same,glycan array binding signal (z-score),[22],3.75
same,glycan array binding signal (z-score),[23],4.71
same,glycan array binding signal (z-score),[24],3.24
